Compound activity deposited in PubChem by National Center for Advancing Translational Sciences (NCATS).
The list is not random: actives were taken first. Their share in the collection is about 6.5%.
LASV entry inh: Lassa virus entry inhibition | Potency, µM (doses to about 37.9 µM), inactives show at the top dose activity change, negative = inhibition, most hits filed as inhibitors | Lassa virus pseudotype entry inhibition, cell reporter | hit rate 1.2% among 300,000 | AID 540256; calls by dose curve; tested in HEK293 cells; also: potency is read from the fitted curve at half-maximal effect; nearly all actives have a fitted effect of over 50% in size
Marburg entry inh: Marburg virus entry inhibition | Marburg virus pseudotyped entry inhibition, cell reporter | hit rate 1.8% among 300,000 | Potency, µM (top dose mostly 37.8 µM), inactives show at the top dose activity change, negative = inhibition, usual class: inhibitors | AID 540276; calls by dose curve; tested in HEK293 cells; also: potency is read from the fitted curve at half-maximal effect
FMDV antiviral: foot and mouth disease virus antiviral activity; Potency, µM (titrated, usually from 57.9 µM), inactives show at the highest dose activity change, negative = inhibition, most hits filed as inhibitors; AID 1159524; hit rate 1.2% among 410,000; FMDV antiviral cell-based qHTS; calls by dose curve; tested in HEK293T cells; also: read-out not given here; potency is read from the fitted curve at half-maximal effect; nearly all actives have a fitted effect of over 45% in size
Vaccinia Venus: vaccinia inhibition (Venus reporter). Vaccinia virus Venus reporter expression, fluorescence. Potency, µM (doses to about 36.5 µM), inactives show at the top dose activity change, negative = inhibition, actives largely listed as inhibitors. hit rate 0.46% among 330,000. AID 720580; calls by dose curve; tested in A549 cells; also: potency is read from the fitted curve at half-maximal effect; nearly all actives have a fitted effect of over 30% in size
HCMV antiviral: inhibitors of human cytomegalovirus | HFF cells, HCMV-luciferase reporter, 72 h; hits give low values | activity change, negative = inhibition, % at 57.5 µM | hit rate 4.5% among 410,000 | AID 1259415; in the data active = activity change below about -60%; inconclusive = no clear call, values can overlap the other calls; inactive = above about -39%
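Cell-based, HFFs, 1000 cells/well, 16 h 37C; cpds in DMSO + HCMV-luc, MOI 1 PFU/cell; 72 h 37C; OneGlo luminescence after 5 min RT; norm. to buffer vs Salinomycin 10uM.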
Vaccinia mCherry: inhibitors of vaccinia virus infection (mCherry reporter signal) | hit rate 0.63% among 310,000 | Potency, µM (top dose mostly 36.5 µM), for the others: top-dose activity change, negative = inhibition, actives largely listed as inhibitors | Vaccinia virus mCherry reporter infection, fluorescence | AID 720579; calls by dose curve; tested in A549 cells; also: potency is read from the fitted curve at half-maximal effect; nearly all actives have a fitted effect of over 35% in size
Starred values were filed as active, the others as inactive; [ ] = dose if it differs, or a comment. % is scaled to controls: 0 for no effect and ±100 for the full control effect.

`CC(=O)c1ccc(S(=O)(=O)N2CCN(c3ccnc4cc(Cl)ccc34)CC2)cc1` gave FMDV antiviral inconclusive, Vaccinia Venus -24%, HCMV antiviral -70* and Vaccinia mCherry -30%.
For Cc1c(Cl)cccc1Nc1nc(N)nc(CN2CCc3ccccc3C2)n1 the results were LASV entry inh -4%, Marburg entry inh -7%, FMDV antiviral -4%, Vaccinia Venus -27%, HCMV antiviral -22 and Vaccinia mCherry inconclusive.
Fc1ccc(N/N=C(/c2ccccc2)c2ccccn2)cc1 was read as LASV entry inh 9%, Marburg entry inh 5%, FMDV antiviral 1%, Vaccinia Venus -7%, HCMV antiviral -61* and Vaccinia mCherry -16%.
COc1nc(C)ccc1-c1noc(-c2ccccn2)n1 was read as LASV entry inh 8.2µM*, Marburg entry inh inconclusive, FMDV antiviral -40% and HCMV antiviral 71.
For C[C@H]1CC[C@H]2C(=O)O[C@H](COc3ccc(C(C)(C)C)cc3)CN2[C@@H]1c1ccc(Br)cc1 the results were Marburg entry inh -12%[14.2 µM].
`O=C(Oc1c(-c2ccccc2)c(=O)n2c3c(cccc13)CC2)c1cccc([N+](=O)[O-])c1` gave LASV entry inh -6%[46.1 µM], Marburg entry inh inconclusive, FMDV antiviral -12%, Vaccinia Venus -18%, HCMV antiviral -72* and Vaccinia mCherry -2%.
Screening CN(Cc1cccc(-c2ccncc2)c1)C(=O)Oc1ccccc1Cc1ccccc1 returned FMDV antiviral 22µM*, Vaccinia Venus -21% and Vaccinia mCherry 2%.
O=C(Cc1ccccc1)N/N=C/c1ccccn1 was read as LASV entry inh 5%, Marburg entry inh 15%, Vaccinia Venus -18%, HCMV antiviral -84* and Vaccinia mCherry -3%.
O=S(=O)(CCSc1nc2ccccc2s1)c1nc2ccccc2s1 was read as LASV entry inh inconclusive, Marburg entry inh inconclusive, FMDV antiviral 8.9µM* and HCMV antiviral -85*.
Screening CCN(CCNC(=O)[C@H]1C=C(OC)C(=O)C[C@H](c2ccccc2)[C@@H]1C)C(C)=O returned Marburg entry inh -18%[14.2 µM].
`C/C(=N\NC(N)=S)C12CC3CC(CC(C3)C1)C2` gave LASV entry inh inconclusive, Marburg entry inh inconclusive, Vaccinia Venus 8.9µM*, HCMV antiviral -69* and Vaccinia mCherry 11µM*.
Cc1ccc(Cn2c(=N)c(C(=O)NCc3ccco3)cc3c(=O)n4ccccc4nc32)cc1 was read as LASV entry inh inconclusive, Marburg entry inh 13µM*, FMDV antiviral -2%, Vaccinia Venus 11%, HCMV antiviral 5 and Vaccinia mCherry 11%.
For Cc1ccc2cc(C3CC(c4ccco4)=NN3S(=O)(=O)c3ccccc3)c(Cl)nc2c1 (stereo not given) the results were LASV entry inh 16µM*, Marburg entry inh 2.6µM*, FMDV antiviral -11% and HCMV antiviral -80*.
NC(=O)C1CCN(Cc2nc3cc(Cl)ccc3c(=O)[nH]2)CC1 was read as LASV entry inh 25%, Marburg entry inh 4%, FMDV antiviral -22%, Vaccinia Venus -19%, HCMV antiviral -13 and Vaccinia mCherry inconclusive.
Oc1ccccc1C=NNC(=S)NC1CC2C=CC1C2 (stereo not given) was read as FMDV antiviral 58%, Vaccinia Venus inconclusive, HCMV antiviral -71* and Vaccinia mCherry inconclusive.
O=C(Nc1cccc(C(=O)O)c1)/C(=C\C=C\c1ccccc1)NC(=O)c1ccccc1 was read as LASV entry inh 13%[46.1 µM], Marburg entry inh 22%[46.1 µM], FMDV antiviral 4%, Vaccinia Venus -8%, HCMV antiviral -104* and Vaccinia mCherry -1%.
`COc1ccc(O)c(C=Nc2cc(NC(C)=O)c(Cl)cc2Cl)c1` gave LASV entry inh inconclusive, Marburg entry inh -24%, FMDV antiviral 10%, Vaccinia Venus -10%, HCMV antiviral -102* and Vaccinia mCherry inactive.
COc1ccc(OC)c(NC(=O)Nc2c(O)ccc3ccccc23)c1 was read as FMDV antiviral 21% and HCMV antiviral 17.
Screening CCOc1ccc(-c2cccc(NS(=O)(=O)c3ccccc3C(F)(F)F)c2)nn1 returned LASV entry inh 2%[46.1 µM], FMDV antiviral 0%, Vaccinia Venus 0%, HCMV antiviral 8 and Vaccinia mCherry -12%.
For C[C@H]1COC2=C1C(=O)C(=O)c1c2ccc2c1CCCC2(C)C the results were FMDV antiviral -23%, Vaccinia Venus 11µM* and Vaccinia mCherry 11µM*.
C/C(=N/NC(=O)COc1ccc(C(C)(C)C)cc1)c1ccc(N2CCOCC2)cc1 was read as LASV entry inh 0.56µM*, Marburg entry inh -4%, FMDV antiviral -3%, Vaccinia Venus -14%, HCMV antiviral 15 and Vaccinia mCherry inactive.
COCCN(C(=O)c1csnn1)C(C(=O)NC1CCCCC1)c1ccccc1 (stereo not given) was read as LASV entry inh 11%[46.1 µM], Marburg entry inh -5%[46.1 µM], FMDV antiviral -7%, Vaccinia Venus -4%, HCMV antiviral 42 and Vaccinia mCherry inactive.
Screening Cc1cccc(NC(=O)C(=O)NCCc2sc(-c3ccccc3)nc2C)c1C returned LASV entry inh 19%[46.1 µM], FMDV antiviral -8%, Vaccinia Venus 0%, HCMV antiviral 21 and Vaccinia mCherry inconclusive.
For O=C(Nc1ccc2oc(-c3ccccc3)nc2c1)c1cc(-n2cnnc2)ccc1Cl the results were LASV entry inh inconclusive, Marburg entry inh -14%, FMDV antiviral 14% and HCMV antiviral -3.
Screening CC(C)c1ccc(NC(=O)c2cnc3sc(N4CCOCC4)nn3c2=O)cc1 returned LASV entry inh -15%[46.1 µM], FMDV antiviral inconclusive, Vaccinia Venus inconclusive, HCMV antiviral -25 and Vaccinia mCherry inactive.
For CCn1c(SCC(=O)c2[nH]c(C)c(C(C)=O)c2C)nnc1-c1ccccc1 the results were LASV entry inh -15%, Marburg entry inh inconclusive, FMDV antiviral 25µM*, Vaccinia Venus inconclusive, HCMV antiviral -37 and Vaccinia mCherry inconclusive.
Screening Cc1c(NC(=O)c2cc(-c3cccc(O)c3)on2)c(=O)n(-c2ccccc2)n1C returned LASV entry inh -2%[46.1 µM], Marburg entry inh inconclusive, FMDV antiviral 10%, Vaccinia Venus -5%, HCMV antiviral -17 and Vaccinia mCherry 0%.
Screening Cn1c(=O)c2c(nc(Br)n2CCc2ccccc2)n(C)c1=O returned LASV entry inh -2%, Marburg entry inh inconclusive, FMDV antiviral inconclusive, Vaccinia Venus 0% and HCMV antiviral -16.
Screening COc1cc(/C=N/NC(=O)COc2ccc(C)cc2)ccc1OC(=O)c1cccs1 returned LASV entry inh 9.2µM*, Marburg entry inh 10%, FMDV antiviral 1%, Vaccinia Venus 6%, HCMV antiviral -9 and Vaccinia mCherry 9%.
For Cc1cc(C)nc(N/C(=N\S(=O)(=O)Cc2ccccc2)Nc2ccccc2Br)n1 the results were LASV entry inh 4.1µM*, Marburg entry inh 2.8µM*, FMDV antiviral 37%, Vaccinia Venus 2%, HCMV antiviral inconclusive and Vaccinia mCherry inconclusive.
`CCOC(=O)c1cc(C#N)c(SC(C(=O)N2CCCCC2)c2ccccc2)nc1C` (stereo not given) gave Vaccinia Venus -11% and Vaccinia mCherry 24%.
